Data on 18 compounds can be found in PubChem BioAssay (NCATS).

Records with an inconclusive call do not appear. Calls of active or inactive are those of the source. Calls follow the shape of the full dose curve; tested in HEK293 reporter line.
% is scaled to controls: 0 for no effect and ±100 for the full control effect.

This experiment in a line: qHTS for Inhibitors of the Functional Ribonucleoprotein Complex (vRNP) of Lymphocytic Choriomeningitis Arenaviruses (LCMV): Viability assay - alamar blue signal for LCMV Primary Screen (AID 1347085). Also: nearly all actives have a fitted effect of over 80% in size. Conditions: alamar blue viability counter-screen, LCMV vRNP screen cells; series mostly up to 57.5 µM; activity change, negative = lower viability: at the top concentration. Background: qHTS replaces the single test concentration by a dilution series.
In the case of `O=C1N[C@@H](Cc2cnc[nH]2)C(=O)N2CCC[C@@H]12`, the “activity change, negative = lower viability” value is 2.58% (inactive). Under `CCCCCCC[C@@H](C/C=C/CCC(=O)O)OC` stands 18.4% (inactive); under `OC[C@H]1O[C@@H](OC[C@H]2O[C@@H](O)[C@H](O)[C@@H](O)[C@@H]2O)[C@H](O)[C@@H](O)[C@@H]1O`, 15.4% (inactive); under `CCCC1CCCC(=O)O1` (stereo not drawn), 18.5% [at 115 µM] (inactive). The value for `CC1(C)C[C@H]2C3=CCC4[C@@]5(C)CC[C@H](O)C(C)(C)C5CC[C@@]4(C)[C@]3(C)[C@@H](O)[C@@H](O)[C@@]2(CO)[C@@H](O)[C@@H]1O` (stereo partly drawn) was 8.66% (inactive); that for `C[C@]1(CC/C(=C/CO)CO)[C@H](CO)CC[C@@]23COC(=O)C2=CCC[C@@H]31` was 10.4% (inactive); that for `CC(C)c1cccc(O)c1` was 0.454% [at 115 µM] (inactive). Under `CC1CC(C)C(=O)C1=O` (stereo not drawn) stands 2.26% [at 115 µM] (inactive); under `CC1=CC[C@@]23C[C@@H]1C(C)(C)[C@@H]2CC[C@H]3C`, 21% [at 115 µM] (inactive); under `COc1cc(O)c(C(C)=O)c2c1C=CC(C)(C)O2`, 9.29% (inactive).

Turning to `CC(Cc1c[nH]c2ccccc12)C(=O)O` (stereo not drawn), the “activity change, negative = lower viability” value was 4.93% (inactive). The value for `O=c1c(O)c(-c2ccccc2)oc2cc(O)cc(O)c12` was 6% (inactive). On to `CC1(C)CC(=O)c2cc(O)ccc2O1`, for which the “activity change, negative = lower viability” value is 0.127% (inactive).

As for `Oc1cc(O)cc(C=Cc2ccc(O)c(O)c2)c1`, the “activity change, negative = lower viability” value was 11.9% (inactive). As to `COc1ccc2c(Oc3ccc(NC(=O)c4c(C)n(CC(C)(C)O)n(-c5ccccc5)c4=O)nc3)ccnc2c1`, the “activity change, negative = lower viability” value is -8.13% (inactive).

With `O=C1CCCCCCCCCCCCCC1`, the “activity change, negative = lower viability” value is 21% [at 115 µM] (inactive). The value for `COC1=C(C)C(O)=C(C(=O)/C=C/c2ccccc2)C(=O)C1(C)C` was 9.58% (inactive); that for `CCN1C[C@]2(C)CCC(OC)[C@@]34C5C[C@@H]6CC[C@@](O)(C5C(=O)O6)[C@@H](C(O)C23)[C@@H]14` (stereo partly drawn) was 4.58% (inactive).
